Screening results (PubChem)
A selection: hits, their analogues and other compounds. The true share with any hit is near 1.9%.
aSyn yeast inh: qHTS of alpha-syn Inhibitors | AID 652106, 2013 | Potency, µM (highest dose often 46.1 µM), actives largely listed as activators | Yeast expressing alpha-synuclein, growth rescue, BacTiter-Glo, 24 h | 370,000 compounds, 0.14% hits; further: nearly all actives have a fitted effect of over 65% in size
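Screening used galactose-induced yeast with toxic alpha-synuclein levels, exposed to compound for 24 hr at 30 deg C. Cell growth, read with BacTiter-Glo luminescence, gave the measured signal.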
FUS yeast rescue: qHTS for Suppressors of FUS Proteinopathy: Primary screen using FUS-linked yeast assay. Potency, µM (series often up to 76.6 µM), usual class: activators. S. cerevisiae FUS-expressing, growth rescue, OD600, 24 h. 390,000 compounds, 0.24% hits; further: nearly all actives have a fitted effect of over 55% in size
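S. cerevisiae expressing FUS from galactose induction served as the toxicity model. Growth after 24hr at 30C, read as absorbance at 600 nm, indicates suppression of toxicity; compounds dosed at several concentrations.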
Abeta rescue: qHTS for compounds that reverse cellular toxicity of Amyloid beta (A-beta) peptide in yeast: Primary Screen; yeast expressing A-beta42, growth rescue, OD600, 48 h; response scale: 0% DMSO, 100% iron-clioquinol control; Potency, µM (top dose mostly 46.1 µM), most hits filed as activators; 410,000 compounds, 0.063% hits; AID 1347071, 2019; further: nearly all actives have a fitted effect of over 55% in size
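Growth rescue measured by 600 nm absorbance after 48 h yeast culture at 30 C with compound. Values normalized between DMSO and an equimolar ferric chloride plus clioquinol control.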
LDHA inh: qHTS assay for inhibitors of human lactate dehydrogenase; L-lactate dehydrogenase A chain (Homo sapiens), P00338; purified LDHA, NADH/diaphorase-resazurin fluorescence; active compounds read low; activity change, % (values are at about 110 or 230 µM); 480,000 compounds, 0.15% hits; AID 1347041, 2019; in the data active means activity change below about -30%; inconclusive means mostly about -25% to -30%
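LDH5 2 nM; NADH 0.06 mM, pyruvate 0.2 mM; 200 mM Tris pH 7.4, EDTA, Tween-20; 5 min RT. Detection: diaphorase 0.133 mg/mL + resazurin 37 µM, fluorescence ex540/em590 at 0 and 20 min; normalized to enzyme-free and DMSO wells.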
PTHR1 ag: qHTS for PTHR1 Agonists: Primary Screen; Parathyroid hormone/parathyroid hormone-related peptide receptor (Homo sapiens), Q03431; HEK293 GP2 PTHR1 cells, GloSensor cAMP luminescence, 1 h; Potency, µM (top dose mostly 115 µM), actives largely listed as activators; 410,000 compounds, 0.075% hits; AID 743266, 2014; further: nearly all actives have a fitted effect of over 55% in size
Target sequence (Q03431 whole entry, looked up): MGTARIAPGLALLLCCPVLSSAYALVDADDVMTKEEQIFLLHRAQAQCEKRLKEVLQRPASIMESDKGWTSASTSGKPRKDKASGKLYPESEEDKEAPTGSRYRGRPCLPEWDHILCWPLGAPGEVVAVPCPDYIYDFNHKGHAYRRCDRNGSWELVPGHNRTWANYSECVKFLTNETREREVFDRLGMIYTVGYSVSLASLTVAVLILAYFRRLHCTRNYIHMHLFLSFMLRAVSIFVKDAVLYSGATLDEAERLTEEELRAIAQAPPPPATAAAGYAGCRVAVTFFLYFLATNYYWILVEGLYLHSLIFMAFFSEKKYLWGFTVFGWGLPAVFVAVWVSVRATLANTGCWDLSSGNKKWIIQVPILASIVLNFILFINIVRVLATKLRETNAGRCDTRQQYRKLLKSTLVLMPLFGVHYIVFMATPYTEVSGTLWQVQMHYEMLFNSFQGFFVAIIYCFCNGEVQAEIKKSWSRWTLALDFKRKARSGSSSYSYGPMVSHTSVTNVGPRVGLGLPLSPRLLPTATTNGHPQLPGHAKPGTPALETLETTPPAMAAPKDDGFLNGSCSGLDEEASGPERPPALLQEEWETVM
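HEK-293-derived GP2 cells expressing PTHR1 and a GloSensor cAMP reporter, 3,000/well, plated overnight, given luciferin plus IBMX (each 0.5 mM as added) for 1 h at 37 °C, then compound for 1 h at 37 °C. Luminescence was read after 15 min at room temperature.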
TDP-43 yeast inh: qHTS of TDP-43 Inhibitors; Potency, µM (doses to about 46.1 µM), actives largely listed as activators; TDP-43 expressing yeast growth rescue, BacTiter-Glo, 24 h; 410,000 compounds, 1.8% hits; AID 652104, 2013; further: nearly all actives have a fitted effect of over 50% in size
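Readout is BacTiter-Glo luminescence of cell growth, so inhibitors register as activators. TDP-43-expressing yeast at OD600=0.02 in galactose medium, after raffinose pregrowth to mid-log, were incubated with compound for 24 hr at 30 deg C.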
Of the large screens only hits and unclear results are named; the others gave an inactive call. Unless noted, the call rests on the fitted dose curve; in most records, active means well fitted curve in the direction sought with a large enough effect; inconclusive means small, poorly fitted or top-dose-only effect, or another doubt; inactive means no such curve, though single readings can be large; an effect the other way counts as inactive or inconclusive.

CC(NC(=O)CSc1n[nH]c(N)n1)c1ccccc1 (stereo not given)	none
COc1ccc(-c2noc(C3CC(=O)N(c4cc(C)cc(C)c4)C3)n2)cc1 (stereo not given)	TDP-43 yeast inh inconclusive (no result: aSyn yeast inh)
N#C/C(=C(/O)CSc1nnc(Cc2cccs2)n1C1CCCCC1)c1nc2ccccc2[nH]1	FUS yeast rescue 50.1µM
CCOc1ccc(NS(=O)(=O)c2ccc(C(=O)N(C)Cc3cccc(OC)c3OC)cc2)cc1	FUS yeast rescue 22µM
O=C(Nc1ccc(Oc2ccccc2)cc1)c1csc(COCCO)n1	TDP-43 yeast inh 13µM
Cc1ccc(-n2ncc(C(=O)Nc3ccc4c(c3)OCO4)c2C2CCN(C(=O)OC(C)(C)C)CC2)cc1	FUS yeast rescue 28.2µM (no result: aSyn yeast inh)
Cc1[nH]c2ccccc2c1C(c1ccc(O)cc1)c1c(C)[nH]c2ccccc12	none (no result: aSyn yeast inh, FUS yeast rescue, Abeta rescue, PTHR1 ag, TDP-43 yeast inh)
OCc1cn(-c2ccccc2)nc1-c1ccc(Br)cc1	none
O=C(O)c1cc2ccccc2c2c1C(=O)c1ccccc1-2	aSyn yeast inh 2.82µM, Abeta rescue inconclusive
O=C(c1cccc(C(F)(F)F)c1)N1CCCC1c1ccco1 (stereo not given)	none (no result: aSyn yeast inh, FUS yeast rescue, Abeta rescue, PTHR1 ag, TDP-43 yeast inh)
COc1ccc(NC(=O)CN(Cc2ccc3c(c2)OCO3)C2CCCC2)cc1	none (no result: aSyn yeast inh, FUS yeast rescue, Abeta rescue, PTHR1 ag, TDP-43 yeast inh)
COc1cccc(C(C)(O)c2nc(-c3cccc(C(C)C)c3)cs2)c1 (stereo not given)	FUS yeast rescue inconclusive, TDP-43 yeast inh 18µM
OCc1ccc(-c2nn(Cc3ccccc3)c3ccccc23)o1	aSyn yeast inh 3.98µM
CC(O)(c1ccccc1)c1nc(-c2ccncc2)cs1 (stereo not given)	none
COc1c(Cl)cc(C(=O)O)cc1Cl	TDP-43 yeast inh 35µM
O=C(/C=C/Nc1cccc([N+](=O)[O-])c1)c1ccco1	aSyn yeast inh 13µM
Cc1ccc(-c2cc(N)n(-c3ccccc3)n2)cc1	TDP-43 yeast inh 20µM
CSc1ccccc1C(=O)Nc1ccc(C)cc1C	none
Fc1ccc(/C=N/Nc2ccc(Cl)cc2)cc1F	none (no result: aSyn yeast inh, FUS yeast rescue, Abeta rescue, PTHR1 ag, TDP-43 yeast inh)
CC/C=C(/C)C(=O)NCc1sccc1C	none (no result: aSyn yeast inh, FUS yeast rescue, Abeta rescue, PTHR1 ag, TDP-43 yeast inh)
CCc1c(C)sc(NC(=O)C2CCCC2)c1C#N	none (no result: aSyn yeast inh, FUS yeast rescue, Abeta rescue, PTHR1 ag, TDP-43 yeast inh)
CCOC(=O)c1cnc2ccccc2c1N1CCC(O)CC1	none (no result: aSyn yeast inh, FUS yeast rescue, Abeta rescue, PTHR1 ag, TDP-43 yeast inh)
COc1ccc([N+](=O)[O-])cc1NC(=S)Nc1ccccc1	none
CCn1c(CNC(=O)c2ccc(OC)cc2)nnc1SCC(=O)c1ccc(Br)cc1	none (no result: aSyn yeast inh, FUS yeast rescue, Abeta rescue, PTHR1 ag, TDP-43 yeast inh)
FC(F)(F)c1cc(-c2cccs2)nc(S)n1	none (no result: aSyn yeast inh, FUS yeast rescue, Abeta rescue, PTHR1 ag, TDP-43 yeast inh)
CN(C)C(=O)c1ccc(CNC(=O)c2ccccc2CSc2nc3ccccc3o2)cc1	none (no result: aSyn yeast inh, FUS yeast rescue, Abeta rescue, PTHR1 ag, TDP-43 yeast inh)
O=C(Nc1ccc(Cl)c(Cl)c1)N1N=CCC1c1ccccc1 (stereo not given)	FUS yeast rescue inconclusive, TDP-43 yeast inh 22.4µM
CC(=O)n1cc(N(C(=O)CCl)c2ccc(Cl)cc2)c2ccccc21	TDP-43 yeast inh 22.4µM
Clc1cccc(CSc2nnc(C3CCCN3)o2)c1 (stereo not given)	none (no result: aSyn yeast inh, FUS yeast rescue, Abeta rescue, PTHR1 ag, TDP-43 yeast inh)
O=S(=O)(Nc1ccc(F)c(Cl)c1)c1ccc(Br)s1	TDP-43 yeast inh inconclusive (no result: aSyn yeast inh)
CCOC(=O)N1CCC(NC(=O)c2ccc3c(c2)N(Cc2ccc(F)cc2)C(=O)c2ccccc2S3(=O)=O)CC1	FUS yeast rescue 25µM (no result: aSyn yeast inh)
